# Laboratory results from the supplement of paper PMC7411640.
# Where a name gives a salt, the structure may show the parent alone.
# Tested on: MDA-MB-468
# Test: phospho-S6 immunofluorescence (DAPI-normalised), per-plate z-score; higher = higher phospho-S6 signal (less pathway suppression)
# Conditions: 24 h
# Method: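 GPCR-targeted compound library (MedChemExpress HY-L006) tested on MDA-MB-468 PTEN-null TNBC cells in 384-well plates at 0.1, 1 or 10 uM, combined with vehicle, GDC0941 450 nM or lapatinib 1 uM, for 24 h. Phospho-S6 (S240/244) immunofluorescence normalised to DAPI and expressed as a per-plate z-score; values are the mean of biological triplicates.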
SMILES,phospho-S6 immunofluorescence (z-score) (co-treatment: GDC0941 450 nM),phospho-S6 immunofluorescence (z-score) (co-treatment: lapatinib 1 uM),phospho-S6 immunofluorescence (z-score) (co-treatment: vehicle)
O=C(O[C@H]1C[N+]2(CCCOc3ccccc3)CCC1CC2)C(O)(c1cccs1)c1cccs1 [Aclidinium (Bromide)] (compound 10 µM),0.75,1.09,-0.87
COc1ccc(C(=O)c2c(C)n(CCN3CCOCC3)c3cc(I)ccc23)cc1 (compound 10 µM),-3.18,-1.01,-3.47
NCC(O)c1ccc(O)cc1 (centres undefined) [Octopamine (hydrochloride)] (compound 10 µM),0.26,0.86,1.09
O=c1[nH]c2ccccc2n1CCCN1CCC(n2c(=O)[nH]c3cc(Cl)ccc32)CC1 [Domperidone] (compound 10 µM),0.19,0.25,1.62
C=CCN1C[C@H](C(=O)N(CCCN(C)C)C(=O)NCC)C[C@@H]2c3cccc4[nH]cc(c34)C[C@H]21 [Cabergoline] (compound 10 µM),0.82,-0.33,-0.33
C[N+]1(C)CCCC(OC(=O)C(O)(c2ccccc2)c2ccccc2)C1 (centres undefined) [Mepenzolate (Bromide)] (compound 10 µM),-0.25,-0.12,-0.02
CCCC(C)(C)c1ccc2c(c1)OC(C)(C)[C@@H]1CC=C(C)C[C@@H]21 (compound 10 µM),2.38,1.8,2.21
CC(C)[C@@H](CN1CC[C@@](C)(c2cccc(O)c2)[C@@H](C)C1)NC(=O)[C@H]1Cc2ccc(O)cc2CN1 [JDTic (dihydrochloride)] (compound 10 µM),0.26,-2.5,0.81
N#Cc1c(Oc2cccc(OS(=O)(=O)CCCC(F)(F)F)c2)cccc1C(F)(F)F (compound 10 µM),-3.05,-2.85,-5.42
CN1C(=O)COc2c(C(=O)NC3CN4CCC3CC4)cc(Cl)cc21 (centres undefined) [Azasetron (hydrochloride)] (compound 10 µM),0.53,0.2,1.23
Cc1ccc2c(c1)[C@]13CCCC[C@@H]1[C@H](C2)N(C)CC3 [Dimemorfan (phosphate)] (compound 10 µM),0.3,0.09,0.76
COc1cc2c3c(c1OC)-c1ccccc1C[C@H]3N(C)CC2 [Nuciferine] (compound 10 µM),0.21,-0.74,0
CC(C)(C)NCC(O)c1ccc(O)cc1Cl (centres undefined) (compound 10 µM),0.77,0.7,0.14
